The whole screen tested about 4,500 compounds, of which about 200 (4.4%) were called active. The sample holds actives, similar compounds and a random draw of the others, so the mix is not that of the screen.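 How the source made its calls: active means cell survival measured by absorbance rises more than 2.5-fold over infected cells without compound; inactive means the rest.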

A short description of this experiment: survival after telomere uncapping, modulators, primary screen, cell-based (AID 1259312).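 Further: virus expresses mutant telomerase RNA that uncaps telomeres and kills cells; compound added 2 days after infection so exposure lasts 3 days.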 Conditions: HCT116 + Ad-hTR-mut, MTT, 5 d; at 10 µM, hits give high values.
Take `Clc1ccc(N=Cc2ccccc2Cl)nc1`: the fold change was 1.71 (inactive).

For the compound `O=C1ON=C(c2ccccc2)/C1=C/N1CCCCC1`, the fold change was -1.47 (inactive).

For the compound `CC(=O)/C(=C1/OC(=O)c2ccccc21)c1ccc(C(C)=O)cc1`, the fold change was 5.97 (active).

As to `N#C/C(=C\c1ccc2c(c1)OCO2)c1ccccn1`, the fold change is -2.23 (inactive).

Consider `O=C1CCCN1c1ccc(S(=O)(=O)Nc2ccc3oc4c(c3c2)CCCC4)cc1`, for which the fold change was 1.03 (inactive).

As for `Fc1ccc(CSc2nnc(SCc3ccccc3F)s2)cc1`, the fold change is -1.07 (inactive).

Consider `N#CC1=C(N)N(Cc2ccccc2)C2=C(COC/C2=C/c2cccnc2)C1c1cccnc1` (configuration not stated), for which the fold change is 2.64 (active).

For `CCN(C(=O)c1cccs1)C1CCCCC1`, the fold change is -1.05 (inactive).

As to `O=C(c1n[nH]c(=O)c2ccccc12)N1CCN(c2ccccn2)CC1`, the fold change was -1.05 (inactive).

As for `CC(=NCCCN1CCOCC1)c1c(C(F)(F)F)[nH]n(-c2nc3ccccc3s2)c1=O`, the fold change result was “inactive”.

As to `Cc1ccc(-c2c(C#N)c(N)nc3c2CCCCC3)s1`, the fold change was -2.73 (inactive).

`O=C(Cc1cccs1)NC1CCCC1`: the fold change is -3.03 (inactive).

With `N#CC1(C#N)C(c2c(F)cccc2Cl)[C@@H](C(=O)c2ccc(F)cc2)N2c3ccccc3C=C[C@@H]21` (some centres not stated), the fold change is 3.43 (active).

As for `O=[N+]([O-])c1ccc(NCCCn2cnc3ccccc32)nc1`, the fold change is 1.16 (inactive).

For `COC(=O)CNC(=O)c1ccn[nH]1`, the fold change was -1.28 (inactive).

For the compound `CC1SC2(C(=O)Nc3ccccc32)N(c2cccc(Br)c2)C1=O` (configuration not stated), the fold change is -4.19 (inactive).

On to `S=c1[nH]ccn1-c1ccccc1`, for which the fold change is 1.02 (inactive).

`CCN(C(=O)Cc1cccs1)C1CCCCC1`: the fold change is -1.09 (inactive).

As for `C=CCN(CC=C)C(=O)C1c2ccccc2Oc2ccccc21`, the fold change is -1.36 (inactive).

`O=[N+]([O-])c1ccc(Cl)cc1N1CCOCC1`: the fold change was 1.51 (inactive).

Consider `O=C1CN(C(=O)Cn2c(=O)oc3ccccc32)c2ccccc2N1`, for which the fold change was -1.03 (inactive).

Regarding `O=c1ccc2ccccc2[nH]1`, the fold change is -1.85 (inactive).

As for `CCOC(=O)C1CCN(C(=O)CC(C)C)CC1`, the fold change is -1.61 (inactive).

On to `CS(=O)(=O)NCCNC(=O)c1nonc1N`, for which the fold change is -1.3 (inactive).

With `COC1OC2COC(c3ccccc3)OC2C(O)C1O` (configuration not stated), the fold change is 3.25 (active).

`Cc1cccc(NS(=O)(=O)c2cc(Cl)ccc2Cl)n1`: the fold change was 1.41 (inactive).

Turning to `O=C(Nc1ccc(Cl)cc1)Nc1ccc(Cl)cc1Cl`, the fold change is -2.79 (inactive).

With `Cn1cnnc1-c1ccc(N)cc1`, the fold change was -1.13 (inactive).

As to `Cc1cc(C)c(CSc2nc(C)cc(=O)[nH]2)c(C)c1`, the fold change result is “inactive”.

On to `O=C(O)/C=C/C(=O)NC1CCCCNC1=O` (configuration not stated), for which the fold change is -1.55 (inactive).

Consider `O=S(=O)(NCCCl)c1ccccc1`, for which the fold change is -1.04 (inactive).

In the case of `FC(c1nc2ccccc2[nH]1)C(F)(F)F` (configuration not stated), the fold change is 2.19 (inactive).

On to `O=[N+]([O-])c1cc(Cl)ccc1N1CCN(c2ccc(Cl)cc2[N+](=O)[O-])CC1`, for which the fold change is 2.59 (active).

`Cc1cc(C)c(CCl)c(C)c1/C=N/O`: the fold change is 1.02 (inactive).

On to `CN1CCN(Cc2cc(Cl)c3cccnc3c2O)CC1`, for which the fold change was 3.37 (active).

For the compound `N#CC1=C(N)C(C#N)=c2s/c(=C/c3ccc(Cl)cc3Cl)c(=O)n2C1c1ccc(Cl)cc1Cl` (configuration not stated), the fold change was -1.24 (inactive).

For `N#CC1=C(N)C(C#N)(C#N)[C@@H](c2cccc(Br)c2)[C@@H]2CN(Cc3ccccc3)CC=C12`, the fold change is 1.73 (inactive).

Regarding `Cn1nccc1C(=O)O`, the fold change was 3.48 (active).

Consider `N=C1SCC(=O)N1c1nccs1`, for which the fold change is 1.78 (inactive).

Turning to `Cc1cc2c(c(=O)o1)C(c1ccncc1)C(C#N)=C(N)O2` (configuration not stated), the fold change was 3.96 (active).

`Oc1ccc(Br)cc1/C=N/c1nccs1`: the fold change entry is “inactive”.

Consider `CSc1nc(SCC(=O)c2ccc3c(c2)OCO3)nc(N)c1C#N`, for which the fold change is 1.54 (inactive).

With `Nc1ncnc2nc(SCCOc3ccccc3F)[nH]c12`, the fold change is -1.17 (inactive).

On to `O=[N+]([O-])c1ccc(Cl)cc1SCCO`, for which the fold change was 3.06 (active).

On to `Cn1c(=O)oc2ccc(S(=O)(=O)Nc3ccc4c(c3)CCN4S(C)(=O)=O)cc21`, for which the fold change is -1.03 (inactive).

Turning to `CCSCCOC(=O)C1=C(C)NC2=C(C(=O)CCC2)C1c1ccsc1` (configuration not stated), the fold change is -1.16 (inactive).

`CCOC(=O)C1CCN(C(=O)N2CCOCC2)CC1`: the fold change is -1.12 (inactive).

Consider `S=c1[nH]nc(Cc2cccc3ccccc23)o1`, for which the fold change was -2.84 (inactive).

As for `Brc1ccc(-c2csc(N3CCOCC3)n2)cc1`, the fold change is 1.56 (inactive).

Regarding `S=c1n(CN2CCOCC2)nnn1-c1ccccc1`, the fold change is 4.24 (active).

On to `NNC(=O)COc1ccc2c(c1Br)CCCC2`, for which the fold change was 2.77 (active).

Consider `Nc1cc2[nH]c(=O)[nH]c2cc1N`, for which the fold change is -1.33 (inactive).

For the compound `O=S(=O)(c1ccc2ccccc2c1)N1CCc2ccccc21`, the fold change was 1 (inactive).

`N#CC1=C(N)n2c(s/c(=C\c3ccc(O)cc3)c2=O)=C(C#N)C1c1ccc(O)cc1` (configuration not stated): the fold change is -3 (inactive).

For the compound `c1ccc(-c2csc(N3CCN(C(c4ccccc4)c4ccccc4)CC3)n2)cc1`, the fold change is 1.15 (inactive).

In the case of `CCCOc1ccccc1N=c1ssc2c1-c1cc(C)c(C)cc1NC2(C)C`, the fold change is -3.58 (inactive).

Take `CCOC(=O)c1c(NC(=O)C23CC4CC(CC(C4)C2)C3)sc2c1CCN(C(=O)OCC)C2`: the fold change was -1.15 (inactive).

In the case of `CSc1ccc(C2C(C#N)=C(N)Oc3n[nH]c(C(C)(C)C)c32)cc1` (configuration not stated), the fold change was -1.76 (inactive).

Turning to `c1csc(CNc2ccc(NCc3cccs3)cc2)c1`, the fold change is 1.24 (inactive).

For `COc1ccc(OC)c(NS(=O)(=O)c2ccc(Cl)cc2)c1`, the fold change is 1.33 (inactive).

`NCC1NCCc2ccccc21` (configuration not stated): the fold change is -1.4 (inactive).

In the case of `CN=C1S/C(=C/c2cn(Cc3ccc(F)cc3)c3ccccc23)C(=O)N1C`, the fold change was -1.32 (inactive).

As for `S=C(NNC(=S)Nc1ccccc1)Nc1ccccc1`, the fold change was 4.1 (active).

Turning to `O=[N+]([O-])c1ccc(N2CCOCC2)cc1`, the fold change was 1.1 (inactive).

`Cc1ccc(-c2n[nH]c(=S)n2C)cc1Cl`: the fold change was -1.92 (inactive).

On to `COc1ccc(S(=O)(=O)NC(C)C)cc1`, for which the fold change is -1.48 (inactive).

On to `COC(=O)Nc1ncc(CN2CCOCC2)s1`, for which the fold change is -2.39 (inactive).

Source of the values: PubChem BioAssay AID1259312 (Keith Lab, Institute of Cancer Science, University of …, 2017).
